Molecules are shown by their SMILES.

The first experiment addresses Hexose transporter 1 (Plasmodium falciparum) (UniProt O97467). The experiment can be described thus: ST_JUDE_LEISH: Cytotoxicity at 2uM final concentration against transgenic Leishmania Mexicana promastigotes LmPfHT that are glucose transport deficient and complemented with the Plasmodium falciparum hexose transporter. Activity is measured by DNA content using SYBR green in vitro. It is filed as functional.
As for `COc1ccccc1CCNC(=O)c1cnc(N2CCN(c3ccncc3)CC2)c(Cl)c1`, the inhibition came out at 83.8%.
Take `CS(=O)(=O)N(CC(O)Cn1c2ccc(Cl)cc2c2cc(Cl)ccc21)c1ccccc1` (stereo not given): the inhibition was 1.45%.
Turning to `C=CCc1ccc(C[C@H](NC(=O)OC(C)(C)C)C(=O)OC)cc1`, the inhibition worked out at 40.4%.
In the case of `O=c1cc(NCCCNC2CCCc3c2cc(Cl)c(Cl)c3Cl)[nH]c2ccccc12` (stereo not given), the inhibition was found to be 1.1%.
Turning to `CC(C)Cn1c(N)cc(=O)n(C)c1=O`, the inhibition was 3.45%.
As for `N=C(N)c1cccc(-c2cc(-c3cccc(C(=N)N)c3)on2)c1`, the inhibition is 2.23%.
Still for that read-out and setting: the value for `CN1CCC(C(=O)Nc2cccc(-c3ccc(-c4nc5cc(F)ccc5[nH]4)cc3)c2)CC1` was 10.3%; that for `CN1CCN(CCCN(Cc2cccc(-c3ccc(CNCCc4ccccc4)cc3)c2)C(=O)c2cccs2)CC1` was 4.22%.
Consider `CC(C)C(=O)NC(Nc1ccc([N+](=O)[O-])cc1)C(Cl)(Cl)Cl` (stereo not given), for which the inhibition amounted to 3.53%.
`CCN1CCC(N(Cc2ccc(-c3ccc(C(F)(F)F)cc3)cc2)C(=O)Cn2c(CCc3cccc(F)c3F)cc(=O)c3cn(C)nc32)CC1`: the inhibition turned out to be 1.08%.
With `CCCOc1cc(O)c(-c2[nH]nc(C)c2Oc2ccccc2)cc1CC`, the inhibition was -0.1%.
For the compound `N=c1c2c(n(Cc3ccccc3)c3c1CCC3)CCCC2`, the inhibition turned out to be 28.1%.
For `CN(C)CCCOC(=O)c1cc2cc(-c3ccccc3)ccc2n1S(=O)(=O)Cc1ccccc1`, the inhibition was determined as 10.6%.
As to `Cc1cc(N(C)C2CCN(C)C2)nc(Nc2ccc(Cl)cc2)n1` (stereo not given), the inhibition came out at 8.61%.
Turning to `CCN1CCN(c2cc(C)c3cc(NC(=O)c4cccc([N+](=O)[O-])c4)ccc3n2)CC1`, the inhibition stood at 0.44%.
Consider `O=C(Nc1ccc(Cl)cc1)Nc1nc2cc([N+](=O)[O-])ccc2[nH]1`, for which the inhibition was 0.01%.
For the compound `CC(C)(CNC(=O)[C@H]1CCCCN1)c1nc(-c2ccc(Cl)c(O)c2)c(-c2ccncc2)[nH]1`, the inhibition worked out at 4.64%.
As to `CNCCNCc1cccc(-c2cccc(-c3nc4cc(C(F)(F)F)ccc4[nH]3)c2)c1`, the inhibition was 1.32%.
The same measure, in the same setting: with `COc1ccc(Nc2nccc(NCCNC(=O)Nc3ccccc3F)n2)cc1` the figure was 3.75%; with `N=C(N)Nc1nc(-c2cc(NC(=O)C(F)(F)F)cc([N+](=O)[O-])c2)cs1`, 0.51%.
With `COc1cc(Nc2ccnc3cc(-c4ccccn4)ccc23)cc(OC)c1OC`, the inhibition is 8.67%.
In the case of `N#Cc1ccc(CN2CCC(Oc3ccc(NC(=O)c4ccco4)cc3Cl)CC2)cc1`, the inhibition turned out to be 1.94%.
Same read-out and setting: the value for `CCNC(=O)Nc1ccc(-c2ccc(-c3nc4cccc(C)c4[nH]3)s2)cc1` was 8.87%; that for `O=C(Nc1ccc(Br)cc1)N1CCC(n2c(-c3ccccc3)nc3cccnc32)CC1` was 1.56%.
On the same count and under the same terms, with `COc1ccc(-c2csc3nc(C)nc(Cl)c23)cc1OC` the figure was 0.48%; with `COc1ccc(S(=O)(=O)NC2CCN(c3cc(C)nc(Nc4cccc(C#N)c4)n3)CC2)cc1`, 1.33%; with `CCN(CC)CCNC(=O)c1ccc(NC(=O)c2cc(-c3ccncc3)nc3ccccc23)cc1`, -0.76%.
`CN(CCCCCN1CCC(NC(=O)Nc2ccc(C(F)(F)F)cc2)C1)C(=O)/C=C/c1ccc(Cl)c(Cl)c1` (stereo not given): the inhibition was 2.11%.
Consider `O=C(Nc1ccc(Br)cc1)N(CCN1CCOCC1)CC(O)COCc1ccc(Cl)c(Cl)c1` (stereo not given), for which the inhibition is 1.38%.
Take `O=[N+]([O-])c1ccc(C(O)P(=O)(c2ccccc2)c2ccccc2)cc1` (stereo not given): the inhibition was -0.85%.
On the same count and under the same terms, the value for `OCCN1CCN(Cc2ccc(-c3ccc(-c4nc5cc(C(F)(F)F)ccc5[nH]4)s3)cc2)CC1` was 4.05%.
On the same count and under the same terms, the value for `Cc1nc(-c2cccc3c(NC(=O)Nc4ccc5nccc(N6CCN(C)CC6)c5c4)cccc23)no1` was 4.25%; that for `Cc1ccc(-n2nc3ccc(NC(=O)c4ccc([N+](=O)[O-])o4)cc3n2)cc1C` was 82.4%.
Regarding `Cc1nc2ccc([N+](=O)[O-])cc2c(=O)n1OCc1ccccc1`, the inhibition stood at 2.03%.
For the compound `CCc1c(CCNC/C=C/C=C/CNCCc2ccc(OC)c(OC)c2CC)ccc(OC)c1OC`, the inhibition was determined as 0.39%.
Turning to `COc1cc(-n2c(CN3CCCC3)nc3cc(-c4ccc(Cl)cc4)sc3c2=O)ccc1OCCN1CCCC1`, the inhibition was 2.69%.
The same measure, in the same setting: the value for `COc1ccc(CN2CCC(C(=O)Nc3cccc(-c4cccc(Cl)c4)c3)CC2)cc1O` was 7.5%; that for `O=C(/C=C/c1ccc(Cl)c(Cl)c1)N1CCC(CCCN2CCC(c3c[nH]c4ccccc34)CC2)CC1` was 51.2%; that for `Fc1ccc(CN2CCN(c3ncnc4cc(-c5ccccc5)sc34)CC2)cc1` was -1.81%.
`Cn1ccnc1Sc1ncccc1[N+](=O)[O-]`: the inhibition was 0.92%.

The target in the next experiment is Glucose transporter (Leishmania mexicana) (UniProt O61059). The experiment can be described thus: ST_JUDE_LEISH: Cytotoxicity at 2uM final concentration against transgenic Leishmania Mexicana promastigotes LmGT2 that are glucose transport deficient and complemented with the L. Mexicana glucose transporter 2. Activity is measured by DNA content using SYBR green in vitro. The format is functional.
For `COc1ccccc1CCNC(=O)c1cnc(N2CCN(c3ccncc3)CC2)c(Cl)c1`, the inhibition was 82.9%.
Consider `CS(=O)(=O)N(CC(O)Cn1c2ccc(Cl)cc2c2cc(Cl)ccc21)c1ccccc1` (stereo not given), for which the inhibition was 2.64%.
In the case of `C=CCc1ccc(C[C@H](NC(=O)OC(C)(C)C)C(=O)OC)cc1`, the inhibition turned out to be 34.5%.
Consider `O=c1cc(NCCCNC2CCCc3c2cc(Cl)c(Cl)c3Cl)[nH]c2ccccc12` (stereo not given), for which the inhibition amounted to 0.08%.
Turning to `CC(C)Cn1c(N)cc(=O)n(C)c1=O`, the inhibition was determined as 3.72%.
For the compound `N=C(N)c1cccc(-c2cc(-c3cccc(C(=N)N)c3)on2)c1`, the inhibition is -0.32%.
Still for that read-out and setting: the value for `CN1CCC(C(=O)Nc2cccc(-c3ccc(-c4nc5cc(F)ccc5[nH]4)cc3)c2)CC1` was 9.64%; that for `CN1CCN(CCCN(Cc2cccc(-c3ccc(CNCCc4ccccc4)cc3)c2)C(=O)c2cccs2)CC1` was 3.91%; that for `CC(C)C(=O)NC(Nc1ccc([N+](=O)[O-])cc1)C(Cl)(Cl)Cl` (stereo not given) was 1.48%.
In the case of `CCN1CCC(N(Cc2ccc(-c3ccc(C(F)(F)F)cc3)cc2)C(=O)Cn2c(CCc3cccc(F)c3F)cc(=O)c3cn(C)nc32)CC1`, the inhibition stood at 0.21%.
The same measure, in the same setting: with `CCCOc1cc(O)c(-c2[nH]nc(C)c2Oc2ccccc2)cc1CC` the figure was -1%; with `N=c1c2c(n(Cc3ccccc3)c3c1CCC3)CCCC2`, 7.1%.
Still for that read-out and setting: with `CN(C)CCCOC(=O)c1cc2cc(-c3ccccc3)ccc2n1S(=O)(=O)Cc1ccccc1` the figure was 1.19%; with `Cc1cc(N(C)C2CCN(C)C2)nc(Nc2ccc(Cl)cc2)n1` (stereo not given), 4.14%; with `CCN1CCN(c2cc(C)c3cc(NC(=O)c4cccc([N+](=O)[O-])c4)ccc3n2)CC1`, -1.42%.
On to `O=C(Nc1ccc(Cl)cc1)Nc1nc2cc([N+](=O)[O-])ccc2[nH]1`, for which the inhibition turned out to be 0.02%.
As for `CC(C)(CNC(=O)[C@H]1CCCCN1)c1nc(-c2ccc(Cl)c(O)c2)c(-c2ccncc2)[nH]1`, the inhibition stood at 6.24%.
On the same count and under the same terms, with `CNCCNCc1cccc(-c2cccc(-c3nc4cc(C(F)(F)F)ccc4[nH]3)c2)c1` the figure was 0.13%; with `COc1ccc(Nc2nccc(NCCNC(=O)Nc3ccccc3F)n2)cc1`, -0.4%.
Same read-out and setting: the value for `N=C(N)Nc1nc(-c2cc(NC(=O)C(F)(F)F)cc([N+](=O)[O-])c2)cs1` was 1%; that for `COc1cc(Nc2ccnc3cc(-c4ccccn4)ccc23)cc(OC)c1OC` was 5.6%.
As to `N#Cc1ccc(CN2CCC(Oc3ccc(NC(=O)c4ccco4)cc3Cl)CC2)cc1`, the inhibition was determined as 7.81%.
Turning to `CCNC(=O)Nc1ccc(-c2ccc(-c3nc4cccc(C)c4[nH]3)s2)cc1`, the inhibition is 7.95%.
With `O=C(Nc1ccc(Br)cc1)N1CCC(n2c(-c3ccccc3)nc3cccnc32)CC1`, the inhibition was 4.12%.
Same read-out and setting: with `COc1ccc(-c2csc3nc(C)nc(Cl)c23)cc1OC` the figure was 0.63%; with `COc1ccc(S(=O)(=O)NC2CCN(c3cc(C)nc(Nc4cccc(C#N)c4)n3)CC2)cc1`, 0.61%; with `CCN(CC)CCNC(=O)c1ccc(NC(=O)c2cc(-c3ccncc3)nc3ccccc23)cc1`, -1.61%.
With `CN(CCCCCN1CCC(NC(=O)Nc2ccc(C(F)(F)F)cc2)C1)C(=O)/C=C/c1ccc(Cl)c(Cl)c1` (stereo not given), the inhibition amounted to 2.97%.
On the same count and under the same terms, the value for `O=C(Nc1ccc(Br)cc1)N(CCN1CCOCC1)CC(O)COCc1ccc(Cl)c(Cl)c1` (stereo not given) was -5.49%; that for `O=[N+]([O-])c1ccc(C(O)P(=O)(c2ccccc2)c2ccccc2)cc1` (stereo not given) was -0.11%; that for `OCCN1CCN(Cc2ccc(-c3ccc(-c4nc5cc(C(F)(F)F)ccc5[nH]4)s3)cc2)CC1` was 4.01%.
Regarding `Cc1nc(-c2cccc3c(NC(=O)Nc4ccc5nccc(N6CCN(C)CC6)c5c4)cccc23)no1`, the inhibition turned out to be 6.65%.
Regarding `Cc1ccc(-n2nc3ccc(NC(=O)c4ccc([N+](=O)[O-])o4)cc3n2)cc1C`, the inhibition was found to be 40.3%.
Take `Cc1nc2ccc([N+](=O)[O-])cc2c(=O)n1OCc1ccccc1`: the inhibition amounted to 2.66%.
Consider `CCc1c(CCNC/C=C/C=C/CNCCc2ccc(OC)c(OC)c2CC)ccc(OC)c1OC`, for which the inhibition is 1.71%.
Regarding `COc1cc(-n2c(CN3CCCC3)nc3cc(-c4ccc(Cl)cc4)sc3c2=O)ccc1OCCN1CCCC1`, the inhibition turned out to be 0.37%.
Still for that read-out and setting: the value for `COc1ccc(CN2CCC(C(=O)Nc3cccc(-c4cccc(Cl)c4)c3)CC2)cc1O` was 6.49%; that for `O=C(/C=C/c1ccc(Cl)c(Cl)c1)N1CCC(CCCN2CCC(c3c[nH]c4ccccc34)CC2)CC1` was -0.32%.
`Fc1ccc(CN2CCN(c3ncnc4cc(-c5ccccc5)sc34)CC2)cc1`: the inhibition was -1.83%.
For the compound `Cn1ccnc1Sc1ncccc1[N+](=O)[O-]`, the inhibition is 1.8%.

The values are drawn from ChEMBL document CHEMBL3433997, “St. Jude Leishmania screening dataset” (2016).
